Laboratory results: the supplement of paper PMC8007513
Where a name gives a salt, the structure may show the parent alone. ± gives the standard error. The whole screen tested about 1,300 compounds, of which about 75 (6%) showed an effect of 50% or more. The sample holds strong results, similar compounds and a random draw of the others, so the mix is not that of the screen.

System: Trichoderma virens ATCC 9645
Assay: growth yield (OD600) relative to untreated control; higher = less growth inhibition
Settings: compound concentration: 100 uM
Outline: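 Trichoderma virens ATCC 9645 spores, from potato dextrose agar plates grown for 7 days, were brought to 15,000 spores ml^−1 in potato dextrose broth and dispensed as 100 μl aliquots into 96-well plates. Each aliquot received library compounds at 100 μM final, with or without a biocide at 200 ng ml^−1, before growth at 30 °C and OD600 readings on a BioTek EL800 at 40 h and 72 h. Growth is expressed relative to the control containing neither agent and represents means of duplicate screens.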

Structure (SMILES)	growth yield (40 h) [%]	growth yield (72 h) [%]
CN(C)c1ccc(O)c2c1C[C@H]1C[C@H]3[C@H](N(C)C)C(O)=C(C(N)=O)C(=O)[C@@]3(O)C(O)=C1C2=O [Minocycline hydrochloride]	95.3 ± 0.64	97.4 ± 2
CCc1oc2ccccc2c1C(=O)c1cc(Br)c(O)c(Br)c1 [Benzbromarone]	40.7 ± 5.7	77.8 ± 4.8
CC(C)(C)NC[C@@H](O)COc1cccc2c1CCCC2=O [(+) -Levobunolol hydrochloride]	100.2 ± 0.16	98.9 ± 0.1
CCC(=O)O[C@@H](O[P@](=O)(CCCCc1ccccc1)CC(=O)N1C[C@H](C2CCCCC2)C[C@H]1C(=O)O)C(C)C [Fosinopril]	109.8 ± 0.48	103 ± 3.5
Clc1ccc(COC(Cn2ccnc2)c2ccc(Cl)cc2Cl)cc1 (stereo not drawn) [Econazole nitrate]	2.22 ± 0.64	1.78 ± 0.52
COc1ccc(C[C@@H]2c3cc(OC)c(OC)cc3CC[N@+]2(C)CCC(=O)OCCCCCOC(=O)CC[N@@+]2(C)CCc3cc(OC)c(OC)cc3[C@H]2Cc2ccc(OC)c(OC)c2)cc1OC [Cisatracurium besylate]	95 ± 1.3	94 ± 3.4
N=C(N)N/N=C/c1c(Cl)cccc1Cl [Guanabenz acetate]	91.5 ± 1.9	90.7 ± 3.2
c1ccc2[nH]c(-c3cscn3)nc2c1 [Tiabendazole]	1.43 ± 1.4	1.26 ± 1.3
CC(Cc1cccc(C(F)(F)F)c1)NCCOC(=O)c1ccccc1 (stereo not drawn) [Benfluorex]	83.5 ± 3.5	95.9 ± 1.9
C#C[C@]1(OC(C)=O)CC[C@H]2[C@@H]3CCC4=CC(=NO)CC[C@@H]4[C@H]3CC[C@@]21CC (mixture of isomers) [Norgestimate]	117 ± 3.3	112 ± 3.9
CCn1cc(C(=O)O)c(=O)c2cnc(N3CCCC3)nc21 [Piromidic acid]	90.5 ± 5.7	92.1 ± 4
CCN(CC)CCN[C@@H](C(=O)OCCC(C)C)c1ccccc1 [Camylofine chlorhydrate]	104 ± 1.8	102 ± 1.5
Clc1ccc(COC(Cn2ccnc2)c2ccc(Cl)cc2Cl)c(Cl)c1 (stereo not drawn) [Miconazole]	1.43 ± 1.1	1.47 ± 0.63
CCCCOc1ccc(OCCCN2CCOCC2)cc1 [Pramoxine hydrochloride]	89.6 ± 1.9	90.5 ± 2.2
Cc1ncc(CO)c(CO)c1O [Pyridoxine hydrochloride]	101.5 ± 0.16	103.3 ± 0.52
CC(=O)N(CC(O)CO)c1c(I)c(C(=O)NCC(O)CO)c(I)c(C(=O)NCC(O)CO)c1I (configuration not stated) [Iohexol]	103 ± 1.3	106 ± 1.1
COc1ncnc(NS(=O)(=O)c2ccc(N)cc2)c1OC [Sulfadoxine]	91 ± 9.4	101 ± 2.6
CCCCc1ncc(/C=C(\Cc2cccs2)C(=O)O)n1Cc1ccc(C(=O)O)cc1 [Eprosartan mesylate]	98.3 ± 5.6	94.08 ± 0.94

Structure (SMILES)	growth yield (40 h) [%]	growth yield (72 h) [%]
CSc1ccc2c(c1)N(CCC1CCCCN1C)c1ccccc1S2 (configuration not stated) [Thioridazine hydrochloride]	53.8 ± 6.2	83 ± 2.6
CCOC(=O)c1ccc(OC(=O)CCCCCNC(=N)N)cc1 [Gabexate mesilate]	76.6 ± 4.5	76 ± 3.7
O=C(O)CCC(=O)Nc1ccc(S(=O)(=O)Nc2nccs2)cc1 [Succinylsulfathiazole]	94.7 ± 3.5	93.9 ± 2.6
C#C[C@]1(O)CC[C@H]2[C@@H]3CCC4=Cc5oncc5C[C@]4(C)[C@H]3CC[C@@]21C [Danazol]	83.39 ± 0.79	87.15 ± 0.32
CC(=O)Nc1c(I)c(C(=O)N[C@H]2C(O)O[C@H](CO)[C@@H](O)[C@@H]2O)c(I)c(N(C)C(C)=O)c1I (some centres not stated) [Metrizamide]	102 ± 13	105 ± 12
C[C@H]1c2cccc(O)c2C(=O)C2=C(O)[C@]3(O)C(=O)C(C(N)=O)=C(O)[C@@H](N(C)C)[C@@H]3[C@@H](O)[C@@H]21 [Doxycycline hydrochloride]	93.2 ± 1.8	92.7 ± 2.7
CN(C)CC/C=C1/c2ccccc2Sc2ccc(Cl)cc21 [Chlorprothixene hydrochloride]	70.5 ± 6.3	90.8 ± 2.7
O=C1C(CC[S+]([O-])c2ccccc2)C(=O)N(c2ccccc2)N1c1ccccc1 (configuration not stated) [Sulfinpyrazone]	102 ± 1.1	106 ± 2.1
O=C(NCCO[N+](=O)[O-])c1cccnc1 [Nicorandil]	102.9 ± 0.32	102 ± 4.2
CN(C)CCCO[C@@H]1[C@H]2OC(C)(C)O[C@H]2O[C@@H]1[C@H](O)CO [Amiprilose hydrochloride]	100.5 ± 0.79	101.6 ± 0.73
CCN[C@H]1C[C@H](C)S(=O)(=O)c2sc(S(N)(=O)=O)cc21 [Dorzolamide hydrochloride]	99.3 ± 5.6	92.7 ± 6.7
COC(=O)[C@H](c1ccccc1Cl)N1CCc2sccc2C1 [Clopidogrel]	76.9 ± 1.6	82 ± 1.1
CC(COc1ccccc1)NC(C)C(O)c1ccc(O)cc1 (configuration not stated) [Isoxsuprine hydrochloride]	101 ± 1.1	98.6 ± 2.3
N=C(N)NC(=N)NCCc1ccccc1 [Phenformin hydrochloride]	96.9 ± 1.9	91.5 ± 2.7
Cc1nnc(NS(=O)(=O)c2ccc(N)cc2)s1 [Sulfamethizole]	100.4 ± 0.32	99.74 ± 0.1
CCCCCCNC(=O)n1cc(F)c(=O)[nH]c1=O [Carmofur]	16.4 ± 0.48	33.1 ± 5.5
CCC(=O)OCC(=O)[C@@]1(OC(=O)CC)[C@@H](C)C[C@H]2[C@@H]3CCC4=CC(=O)C=C[C@]4(C)[C@@]3(Cl)[C@@H](O)C[C@@]21C [Beclomethasone dipropionate]	103 ± 7.8	98.7 ± 3
CC(C)N1CCN(c2ccc(OCC3COC(Cn4cncn4)(c4ccc(Cl)cc4Cl)O3)cc2)CC1 (configuration not stated) [Terconazole]	82.44 ± 0.16	88.4 ± 1.1
